High-throughput results as filed in PubChem.
TDP1 cell noCPT – qHTS for Inhibitors of human tyrosyl-DNA phosphodiesterase 1 (TDP1): qHTS in cells in absence of CPT | 15% of 420,000 active | Potency, µM (series often up to 46.2 µM), for the others: top-dose activity change, negative = growth inhibition, most hits filed as inhibitors | DT40 Tdp1-/- hTDP1 cells, no CPT, ATP luminescence, 48 h; further: potency means the concentration at half of the fitted maximal effect; on the % scale 0 is the no-effect control and ±100 the full control effect; nearly all actives have a fitted effect of over 55% in size
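Readout: luminescence from CellTiter-Glo after 30 min in the dark at RT. Cells: DT40 Tdp1-/- with stable hTDP1, 400/well. Exposure: compounds alone, ≥48 hr, 37 °C.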
IL-1B inflam inh – inflammasome signaling inhibition, IL-1 beta readout; THP-1 LPS/ATP IL-1B secretion, AlphaLISA, 16 h; stronger effect = lower value; activity change, % at 57.5 µM; 4.7% of 360,000 active; AID 743279; in the data active means activity change below about -50%; inconclusive means mostly about -30% to -49%; further: on the % scale 0 is the no-effect control and ±100 the full control effect
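Secreted IL-1B measured by AlphaLISA bead assay after 16 h compound exposure of THP-1 cells; compounds (final up to 57.5 uM) added 1 h before LPS (250 ng/mL) and ATP (1.25 mM) stimulation; lower signal means less secretion.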
DRD3 antagonist – blocks the human D3 dopamine receptor; P35462; D3R cells, DiscoveRx beta-arrestin luminescence, antagonist mode; stronger effect = lower value; max response, negative = inhibition, %; 2.5% of 360,000 active; in the data active means max response below about -50%; inconclusive means no clear call, values can overlap the other calls; further: on the % scale 0 is the no-effect control and ±100 the full control effect
Target sequence (P35462 whole entry, looked up): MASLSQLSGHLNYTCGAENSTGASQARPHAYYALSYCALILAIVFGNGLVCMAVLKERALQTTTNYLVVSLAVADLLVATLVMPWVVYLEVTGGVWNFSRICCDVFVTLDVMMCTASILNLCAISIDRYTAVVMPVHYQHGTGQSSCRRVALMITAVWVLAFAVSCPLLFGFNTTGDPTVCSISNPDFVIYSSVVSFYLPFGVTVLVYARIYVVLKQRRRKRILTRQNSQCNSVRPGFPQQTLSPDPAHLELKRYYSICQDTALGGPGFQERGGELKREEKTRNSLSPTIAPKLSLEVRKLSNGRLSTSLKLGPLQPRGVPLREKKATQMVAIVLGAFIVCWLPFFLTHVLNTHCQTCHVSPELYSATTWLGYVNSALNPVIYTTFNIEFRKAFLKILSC
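Cells plated overnight at 1500 cells/well, then exposed to library compounds with dopamine controls for 90 minutes at 37 degrees C. DiscoveRx reagent added for 30–60 minutes at room temperature; luminescence read, quantitative HTS format.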
ClpP mod – qHTS Assay for Activators of ClpP; 1.9% of 340,000 active; purified B. subtilis ClpP, FRET peptide cleavage, 20 min; ATP-dependent Clp protease proteolytic subunit (Bacillus subtilis (strain 168)), P80244; Potency, µM (series often up to 57.5 µM), without a hit: at the highest dose activity change, negative = active; active means well fitted falling curve with a large enough effect; inconclusive means small, poorly fitted or top-dose-only effect; inactive means no such curve, though single readings can be large or run the other way; further: potency means the concentration at half of the fitted maximal effect; the source files actives as falling curves though it sought activators and does not explain the sign; nearly all actives have a fitted effect of over 65% in size
Target sequence (P80244 whole entry, looked up): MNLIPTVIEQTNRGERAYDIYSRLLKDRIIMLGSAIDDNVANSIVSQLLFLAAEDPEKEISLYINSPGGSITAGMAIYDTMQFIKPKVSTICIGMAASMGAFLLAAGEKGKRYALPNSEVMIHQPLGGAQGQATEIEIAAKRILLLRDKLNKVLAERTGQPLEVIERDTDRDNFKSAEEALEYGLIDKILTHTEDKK
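Buffer: 100 mM Tris/HCl pH8, 100 mM KCl, 0.05% low protease BSA, 2.5% glycerol, 0.01% Tween-20. ClpP 10 microg/mL final; 20 min RT; delta FRET normalized to ADEP and DMSO controls.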
D3 ag – activates the human D3 dopamine receptor; 0.58% of 410,000 active; max activation, %; D3R DiscoveRx beta-arrestin cells, luminescence, 90 min; P35462; in the data active means max activation above about 30%; further: 0% is about no effect
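Agonist-mode cell screen: cells plated at 1500/well and incubated overnight at 37 °C, then exposed to library compounds for 90 min at 37 °C. Detection reagent was added for 30–60 min at room temperature, and luminescence was read.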
TDP1 cell CPT – growth inhibition of DT40 Tdp1-/-;hTDP1 cells with camptothecin (screen for TDP1 inhibitors) | chicken DT40 Tdp1-/-;hTDP1 cells + 20 nM CPT, ATP luminescence, 48 h | Potency, µM (top dose mostly 46.2 µM), for inactives: at the top dose activity change, negative = growth inhibition, usual class: inhibitors | 12% of 420,000 active | AID 686979; further: potency means the concentration at half of the fitted maximal effect; on the % scale 0 is the no-effect control and ±100 the full control effect; nearly all actives have a fitted effect of over 55% in size
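Cell growth measured by CellTiter-Glo luminescence after a minimum 48 h, 37 C compound exposure with 20 nM CPT in Tdp1-knockout DT40 cells stably expressing hTDP1, seeded 400/well; qHTS titration format.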
Starred values were filed as active, the others as inactive; ! = not confirmed by another sample; [ ] = another dose, or the depositor's remark. Hits are enriched below; roughly 21% of the tested compounds scored in any of these assays. Unless noted, the call rests on the fitted dose curve; in most records, active means well fitted inhibition curve with a large enough effect; inconclusive means small, poorly fitted or top-dose-only effect; inactive means flat fitted curve, though single readings scatter.

COc1ccccc1C1C([N+](=O)[O-])=CC([N+](=O)[O-])=CN1C (configuration not stated) was read as TDP1 cell noCPT inconclusive, IL-1B inflam inh -13, DRD3 antagonist -1, D3 ag -5 and TDP1 cell CPT inconclusive.
COc1ccc2cc3c(N)c(C(=O)NCc4ccco4)sc3nc2c1 was read as TDP1 cell noCPT inconclusive, IL-1B inflam inh -63*, DRD3 antagonist -55*, ClpP mod -7%, D3 ag -3 and TDP1 cell CPT inconclusive.
For Cc1cccc(NC(=S)NC2CC3CCC(C2)N3Cc2ccco2)c1 (configuration not stated) the results were TDP1 cell noCPT -9%, IL-1B inflam inh 0, DRD3 antagonist inconclusive, ClpP mod 0%, D3 ag -29 and TDP1 cell CPT -22%.
For O=C(O)CCc1cc(I)c(O)c(I)c1 the results were TDP1 cell noCPT -19% and TDP1 cell CPT -25%.
For COc1ccc(-c2noc(C3CCCN(C(=O)c4cccc(C)c4)C3)n2)cc1 (configuration not stated) the results were TDP1 cell noCPT 16µM*, IL-1B inflam inh inconclusive, DRD3 antagonist -5, ClpP mod 0%, D3 ag 4 and TDP1 cell CPT 16µM*.
CCC(=O)OCCCNc1nc(-c2ccc(Cl)cc2)nc2ccccc12 was read as TDP1 cell noCPT inconclusive, ClpP mod -14%, D3 ag -16 and TDP1 cell CPT inconclusive.
Screening COC(=O)c1nn(C)c(=O)[nH]c1=O returned TDP1 cell noCPT 1%, IL-1B inflam inh 7, DRD3 antagonist 13, D3 ag 2 and TDP1 cell CPT 0%.
`Cc1ccc(NC(=O)CN2C(=O)COc3ccc(S(=O)(=O)N4CCCCCC4)cc32)cc1Cl` gave TDP1 cell noCPT 15µM*, ClpP mod 2%, D3 ag -3 and TDP1 cell CPT 21µM*.
`COc1ccc(-c2nn(-c3ccccc3)cc2C(=O)Nc2ccccc2OC)cc1` gave TDP1 cell noCPT 21µM*, ClpP mod inconclusive, D3 ag 12 and TDP1 cell CPT 16µM*.
For Cc1ccc(CCNC(=O)c2ccc(Cn3c(=O)c4cccn4c4cccnc43)cc2)cc1 the results were TDP1 cell noCPT inconclusive, ClpP mod 5%, D3 ag 1 and TDP1 cell CPT inconclusive.
Screening COc1ccc(N2CCN(C(=O)c3nn(C)c4c3CS(=O)(=O)c3ccccc3-4)CC2)cc1 returned TDP1 cell noCPT inconclusive, IL-1B inflam inh 18, DRD3 antagonist 1, ClpP mod -4%, D3 ag 4 and TDP1 cell CPT 23µM*!.
CC[C@@H](C)[C@H](NC(=O)OCc1ccccc1)c1nnc([C@@H](NC(=O)OCc2ccccc2)[C@@H](C)CC)o1 was read as TDP1 cell noCPT inconclusive, IL-1B inflam inh -9, DRD3 antagonist 11, ClpP mod 1%, D3 ag 1 and TDP1 cell CPT inconclusive.
Screening CC(CN1CCCCC1)OC(=O)c1cccc(F)c1 (configuration not stated) returned TDP1 cell noCPT 4%, IL-1B inflam inh -1, DRD3 antagonist -51*, D3 ag -24 and TDP1 cell CPT 37%.
`COc1ccccc1NC(=O)CSc1oc(-c2ccc(F)cc2)nc1S(=O)(=O)c1ccc(Br)cc1` gave TDP1 cell noCPT 13µM*, ClpP mod 2%, D3 ag 5 and TDP1 cell CPT 21µM*.
Screening COc1ccccc1NS(=O)(=O)c1ccc(C)c(NC(=O)C2CCCO2)c1 (configuration not stated) returned TDP1 cell noCPT inconclusive, IL-1B inflam inh -5, DRD3 antagonist 2, ClpP mod 2%, D3 ag 0 and TDP1 cell CPT -15%.
Screening Nc1ccn([C@@H]2O[C@H](C(=O)Nc3cc(C(F)(F)F)cc(C(F)(F)F)c3)[C@@H](O)[C@H]2O)c(=O)n1 returned TDP1 cell noCPT -21%, IL-1B inflam inh 44, DRD3 antagonist -14, ClpP mod 0%, D3 ag -5 and TDP1 cell CPT -9%.
Cc1ccc(NC(=O)CCCN2C(=S)NC(C)(C)CC2C)cc1 (configuration not stated) was read as TDP1 cell noCPT -12%, IL-1B inflam inh -3, DRD3 antagonist -20, ClpP mod 0%, D3 ag 0 and TDP1 cell CPT 1%.
CN1CCc2nc(NC(=O)COc3ccc(C#N)cc3)sc2C1 was read as TDP1 cell noCPT inconclusive, IL-1B inflam inh 4, DRD3 antagonist -7, ClpP mod 1%, D3 ag -6 and TDP1 cell CPT inconclusive.
Screening CN1C2CCC1/C(=C/c1cccn1C)C(=O)/C2=C\c1cccn1C returned TDP1 cell noCPT 16µM*, IL-1B inflam inh -15, DRD3 antagonist -3, ClpP mod 8%, D3 ag 0 and TDP1 cell CPT 23µM*.
Screening COc1cccc(CNC(=O)c2cc3c(=O)n(Cc4cccnc4)ccc3nc2C)c1 returned TDP1 cell noCPT inconclusive, ClpP mod inconclusive, D3 ag -17 and TDP1 cell CPT inconclusive.
For CCc1ccc(NC(=O)C(NS(=O)(=O)c2cccc3nsnc23)c2ccccc2)cc1 (configuration not stated) the results were TDP1 cell noCPT 26µM*, IL-1B inflam inh -30, DRD3 antagonist -26, ClpP mod -2%, D3 ag -14 and TDP1 cell CPT inconclusive.
Screening COc1cc2c(cc1OC)C(c1ccccc1)=NCC2 returned TDP1 cell noCPT inconclusive, IL-1B inflam inh -4, DRD3 antagonist -15, ClpP mod 1%, D3 ag 12 and TDP1 cell CPT 8%[9.04 µM].
CCC(C)NC(=O)C(NS(=O)(=O)c1cccc2nsnc12)c1ccccc1 (configuration not stated) was read as TDP1 cell noCPT -9%, IL-1B inflam inh -7, DRD3 antagonist 19, ClpP mod 0%, D3 ag -1 and TDP1 cell CPT 1%.
Screening Cc1c(C(=O)NCc2ccccc2C(F)(F)F)sc(=O)n1Cc1cccc(C(F)(F)F)c1 returned TDP1 cell noCPT inconclusive, IL-1B inflam inh -11, DRD3 antagonist -55*, ClpP mod 1%, D3 ag -6 and TDP1 cell CPT inconclusive.
Screening CCc1ccccc1NC(=O)Cn1c(=O)n(-c2ccc(C)c(C)c2)c(=O)c2oc3ccccc3c21 returned TDP1 cell noCPT inconclusive, ClpP mod -2%, D3 ag 6 and TDP1 cell CPT 15µM*.
